Compounds without any hit were thinned out: in the full panel of roughly 83,000, 20% have a hit.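 Results are percent growth after 48 hours of single-concentration exposure. 100 means growth as in untreated cells, lower positive values show inhibition; negative values down to -100 show cell death.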 Unmarked numbers belong to inactive results. The source made the active and inactive calls. The calls were made as follows: active = growth percent below 10; inactive = the rest.
Legend:
Experiment in all cases: NCI-60 one-dose screen, 48 h (100 = growth as untreated, 0 = no growth, -100 = all killed)
Conditions in all cases: 10 µM unless noted
[1] = system: NCI-H23 lung
[2] = system: NCI-H226 lung
[3] = system: NCI-H322M lung
[4] = system: HOP-62 NSCLC
[5] = system: NCI-H460 lung
[6] = system: NCI-H522 lung
[7] = system: A549/ATCC NSCLC
[8] = system: 786-0 renal
[9] = system: COLO 205 colon
[10] = system: DU-145 prostate
[11] = system: K-562 leukemia
[12] = system: MALME-3M melanoma
[13] = system: MDA-MB-231 breast
[14] = system: RXF 393 renal
[15] = system: SF-268 CNS
[16] = system: SF-295 CNS
[17] = system: SF-539 CNS
[18] = system: UACC-257 melanoma
[19] = system: M14 melanoma

Row | Compound | growth [1] | growth [2] | growth [3] | growth [4] | growth [5] | growth [6] | growth [7] | growth [8] | growth [9] | growth [10] | growth [11] | growth [12] | growth [13] | growth [14] | growth [15] | growth [16] | growth [17] | growth [18] | growth [19]
1 | CCN(CC)CCNC(=O)C(F)(F)C(F)(F)C(F)(F)F | 114% | 93.7% | 114% | 95.6% | 111% | 110% | 104% | 87.2% | 102% | 115% | 109% | 124% | 104% | 98% | 103% | 101% | 90.7% | 111% | 97.7%
2 | CC1OC(n2c3ccccc3c3c4c(c5c6ccccc6[nH]c5c32)C(=O)N(CCN2CCOCC2)C4=O)CC(O)C1O (centres undefined) | 16.3% | 17% | 59.1% | -5.89% (active) | 3.35% (active) | 10.6% | 12.2% | 6.66% (active) | 20% | 18.1% | 18.4% | 49.1% | 74.5% | 33.4% | 29.8% | 6.46% (active) | 8.58% (active) | 31.8% | 6.29% (active)
3 | O=C(NCCN1CCCC1)n1cc(-c2ccncc2)c(-c2cc(O)cc(Cl)c2)n1 | 102% | 93.9% | 115% | 92.3% | 99.2% | 98.6% | 101% | 79.2% | 76.4% | 104% | 82% | 9.44% (active) | 80.8% | 75.5% | 92.6% | 125% | 77.9% | 43.4% | 25.4%
4 | c1ccc(-c2ccc(-c3ccccc3)[nH]2)cc1 | 86.5% | 86.5% | 95.6% | 105% | 103% | 85.7% | 88.7% | 96.6% | 127% | 102% | 81.1% | 96.4% | 89.5% | 102% | 98.6% | 109% | 93.9% | 101% | 110%
5 | COc1ccc(-c2cc(-c3cn(-c4cccc(Cl)c4)nc3-c3ccc(OC)cc3)[nH]c(=S)n2)cc1 | 83% | 85.8% | 95.5% | 99.1% | 33.5% | 77.7% | 50.4% | 96.5% | 86.6% | 50.1% | 101% | 90.9% | 67.7% | 102% | 70.6% | 93% | 92.2% | 71.5% | 92%
6 | CCCCCCCCN=C(NCCCCCCCC)SCc1cccc2ccccc12 | -81.2% (active) | -84.2% (active) | -1.49% (active) | -97.7% (active) | -89.1% (active) | -83.3% (active) | -75.8% (active) | -88.1% (active) | -99.7% (active) | -74.3% (active) | -13.4% (active) | -44.3% (active) | -92.6% (active) | -78.6% (active) | -90.8% (active) | -85.1% (active) | -87.1% (active) | -77.7% (active) | -86.6% (active)
7 | CCc1onc(-c2ccc(OC)cc2)c1-c1ccccc1OCCN(CC)CC | 85.4% | 93.5% | 76.6% | 90.4% | 98.7% | 88.5% | 101% | 75.9% | 67% | 96.7% | 70.7% | 97.7% | 93.3% | 82.2% | 85.8% | 79.5% | 90.2% | 111% | 76.3%
8 | CCN(CC)CCCC(C)Nc1ccnc2ccc(Oc3ccccc3)cc12 (centres undefined) | 90.6% | 120% | 72% | 86.6% | 95.2% | 36.2% | 81.6% | 72.3% | 41.4% | 88.6% | 13.7% | -38.6% (active) | 42.5% | 24.5% | 66.2% | 93.7% | -41.3% (active) | -54.1% (active) | -58% (active)
9 | C=CCCCCOc1cccc(/C=C2\N=C3SCCCN3C2=O)c1 | 102% | 94.3% | 84.6% | 94.5% | 103% | 83.3% | 93.2% | 95% | 101% | 108% | 91.5% | 115% | 88.6% | 114% | 110% | 96% | 104% | 112% | 103%
10 | COc1ccc(C(=O)OC2C(OC3C(O)COC(O[C@H]4C[C@H]5[C@@H]6CC=C7C[C@@H](O)CC[C@]7(C)[C@H]6CC[C@]5(C)[C@H]4[C@H](C)C(=O)CCC(C)C)C3OC(C)=O)OCC(O)C2O)cc1 (some centres undefined) | 2.95% (active) | -14% (active) | 36.9% | -32.2% (active) | -20.3% (active) | -65.7% (active) | -14.3% (active) | -41.2% (active) | -64.3% (active) | 28.5% | -50.3% (active) | -12.7% (active) | 10.6% | -71.9% (active) | -12.6% (active) | -64.5% (active) | -69.8% (active) | -60.3% (active) | -69.3% (active)
11 | CCCCn1cnc2c(SCc3ccc([N+](=O)[O-])cc3)nc(N)nc21 | 96.5% | 85.6% | 112% | 95.2% | 108% | 73.9% | 90.6% | 79.5% | 105% | 123% | 59.8% | 130% | 82.3% | 106% | 84.4% | 122% | 94.7% | 97.5% | 106%
12 | O=C(C(=O)N1CCCC1)c1cn(CCCn2cc(C(=O)C(=O)N3CCCC3)c3cc(Br)ccc32)c2ccc(Br)cc12 | 80.3% | 85.9% | 82.3% | 56.1% | 53.4% | 62% | 57.8% | 71.4% | 106% | 62.3% | 81.9% | 58.1% | 82.1% | 82.8% | 53.7% | -22.4% (active) | 69.5% | 76.4% | 89.2%
13 | COC(=O)c1ccc2c(c1)nc(-c1cc3ccccc3[nH]c1=O)n2-c1cc(C(C)(C)C)[nH]n1 | 44.7% | 90.4% | 77% | 66.5% | 45.4% | -2.05% (active) | 81.5% | 33.3% | 71.6% | 83.7% | 32.2% | 96.2% | 68.4% | 89.9% | 72.8% | 93.8% | 92.6% | 78.5% | 58.2%
14 | COc1cc(C2CC(c3ccc(Cl)cc3)=NN2C(C)=O)ccc1Oc1ccnc2cc(Cl)ccc12 (centres undefined) | 64.1% | 19.5% | 53.3% | 23.1% | 30.8% | 40.9% | 42.6% | 33.6% | 26.2% | 36.6% | 65.3% | 53.9% | 36.1% | 46.1% | 57.5% | 18.3% | 40.2% | 68.5% | 79.9%
15 | O=C(NO)c1ccc(CNc2cccc3nc(C4CC4)n(-c4ccccc4)c(=O)c23)cc1 | -48.4% (active) | 44.4% | 37.7% | 21.5% | 22.6% | 19.2% | 15.3% | 24.8% | 8.11% (active) | 3.14% (active) | 11.2% | 36.7% | 26.4% | -18.7% (active) | 7.14% (active) | 12.9% | 9.38% (active) | 37.6% | 18.4%
16 | O=C(CCl)Nc1cc(O)c2c(c1)C(=O)c1cccc(O)c1C2=O | -45% (active) | -20.6% (active) | 59% | -100% (active) | -43.5% (active) | -89% (active) | 91% | -71.5% (active) | -81.5% (active) | -82.5% (active) | -46.2% (active) | -72.9% (active) | -27.7% (active) | -67.1% (active) | -49.5% (active) | 61.7% | -32.3% (active) | 5.96% (active) | -33.2% (active)

— PubChem BioAssay (NCI)
